The values that follow come from PubChem BioAssay (EPA / NIEHS).

SMILES strings stand for the structures. The source holds several records for some structures; these can differ, active in one and inactive in another. Calls of active or inactive are those of the source. How the source made its calls: active means hit-call score of the fitted dose curve at least 0.9, where 1 is the maximum; inactive means score below 0.9.

This experiment in a line: ATG_GRE_CIS: Attagene CIS-FACTORIAL HepG2 Assay for human Glucocorticoid Response Elements (GRE) (AID 2282947). The following applies: HepG2 GRE cis-reporter, Attagene multiplex mRNA; actives raise or lower the signal. As for the experimental part: ATG_CIS is a cell-based, multiplexed-readout assay that uses HepG2, a human liver cell line, with measurements taken at 24 hours after chemical dosing in a 24-well plate.ATG_GRE_CIS is one of 52 assay component(s) measured or calculated from the ATG_CIS assay. It is designed to make measurements of mRNA induction, a form of inducible reporter, as detected with fluorescence intensity signals by Reverse transcription polymerase chain reaction (RT-PCR) and Capillary electrophoresis technology.Data from the assay component ATG_GRE_CIS was analyzed into 1 assay endpoint. This assay endpoint, ATG_GRE_CIS, was analyzed with bidirectional fitting relative to DMSO as the negative control and baseline of activity. Using a type of inducible reporter, measures of mRNA for gain or loss-of-signal activity can be used to understand the reporter gene at the transcription factor-level as they relate to the gene NR3C1. Furthermore, this assay endpoint can be referred to as a primary readout, because this assay has produced multiple assay endpoints where this one serves a reporter gene function. To generalize the intended target to other relatable targets, this assay endpoint is annotated to the nuclear receptor intended target family, where the subfamily is steroidal.
Human liver HepG2 cells are transiently transfected with multiple reporter transcription units (MRTUs) in 6-well plates using FuGene 6 reagent (Roche; 3 ml FuGene/1 mg DNA). The MRTU constructs are regulated by a cis-regulating element (promoter). […] A major difference between the CIS and TRANS system is that in CIS activities of endogenous TFs are measured, whereas the TRANS assay evaluates changes in activities of exogenous, chimeric NR-Gal4 proteins. […] At the end of 24 hour incubation, total RNA was isolated using TriZol reagent (Invitrogen). The isolated RNA is then reverse-transcribed using oligo(dT) primer and Mo-MLV reverse transcriptase (Invitrogen) with DNAse I (Ambion) treatment for 30 min. The one-tenth of the produced cDNA was amplified by PCR using Taq DNA polymerase (Invitrogen) and two reporter sequence-specific primers. The PCR products were fluorescently labeled by primer extension with 6-arboxyfluorescein (6-FAM) 5'-labeled reporter sequence-specific primer (2 min at 95 C, 20 s at 68 C and 10 min at 72 C) and these products were digested with 5U of HpaI (New England Biolabs) for 2h at 37 C. The fragments were purified using Qiaquick PCR columns (Qiagen), analyzed on an ABI 3130xL genetic analyzer (Applied Biosystems) with peak positions identified by using a set of X-rhodamine (ROX)-labeled MapMarker1000 molecular weight standards (BioVentures). The raw capillary electrophoresis data was processed using Attagraph software (Attagene).
Consider `Fc1ccc(Oc2ccnc3cc(Cl)cc(Cl)c23)cc1`, for which the call was inactive.
Consider `CO/C=C(/C(=O)OC)c1ccccc1Oc1cc(Oc2ccccc2C#N)ncn1`, for which the compound was classed as inactive.
For `CC1COC(Cn2cncn2)(c2ccc(Oc3ccc(Cl)cc3)cc2Cl)O1` (stereo not given), the compound was called inactive.
As for `CCOC(=O)CC(SP(=S)(OC)OC)C(=O)OCC` (stereo not given), the call was inactive.
Turning to `CCCCNC(=O)n1c(NC(=O)OC)nc2ccccc21`, the call was inactive.
On to `CON(C)C(=O)Nc1ccc(Cl)c(Cl)c1`, for which the result was inactive.
On to `CCCC1COC(Cn2cncn2)(c2ccc(Cl)cc2Cl)O1` (stereo not given), for which the compound was classed as inactive.
`OC(c1ccc(Cl)cc1)(c1cncnc1)c1ccccc1Cl` (stereo not given): the result was inactive and the concentration at half-maximal activity (AC50) (usually the concentration giving half of the maximal activity seen) was 0.622 µM (active).
As to `COc1nc(C)nc(NC(=O)NS(=O)(=O)c2ccccc2Cl)n1`, the compound was called inactive.
As for `CC1=C(C(=O)Nc2ccccc2)SCCO1`, the call was inactive.
The same measure, in the same setting: under `COc1nc(NC(C)C)nc(NC(C)C)n1` stands “inactive”.
For `CCCCC(CC)COC(=O)c1ccccc1C(=O)OCC(CC)CCCC` (stereo not given), the outcome was inactive.
Take `COP(=S)(OC)Oc1nc(Cl)c(Cl)cc1Cl`: the result was inactive.
Regarding `CC(C)C1(C)N=C(c2nc3ccccc3cc2C(=O)O)NC1=O` (stereo not given), the compound was classed as inactive.
Consider `N#Cc1nn(-c2c(Cl)cc(C(F)(F)F)cc2Cl)c(N)c1S(=O)C(F)(F)F` (stereo not given), for which the compound was called inactive and the concentration at half-maximal activity (AC50) is 29 µM (active).
Regarding `CCNc1nc(Cl)nc(NCC)n1`, the result was inactive.
As for `COc1nc(C)nc(NC(=O)NS(=O)(=O)c2ccccc2CCC(F)(F)F)n1`, the result was inactive.
As to `CCCCNC(=O)OCC#CI`, the compound was classed as inactive.
As for `C=CC1(C)OC(=O)N(c2cc(Cl)cc(Cl)c2)C1=O` (stereo not given), the compound was called inactive.
Consider `C=CCC1=C(C)[C@@H](OC(=O)[C@@H]2[C@@H](C=C(C)C)C2(C)C)CC1=O`, for which the call was inactive.
Turning to `CCOc1cc(Oc2ccc(C(F)(F)F)cc2Cl)ccc1[N+](=O)[O-]`, the outcome was inactive.
For the compound `N#CC(CCc1ccc(Cl)cc1)(Cn1cncn1)c1ccccc1` (stereo not given), the outcome was inactive.
In the case of `CNC(=O)ON=CC(C)(C)SC`, the call was inactive.
For the compound `COP(N)(=O)SC` (stereo not given), the result was inactive.
Regarding `O=C(O)c1nc(Cl)ccc1Cl`, the call was inactive.
On to `C#CCOS(=O)OC1CCCCC1Oc1ccc(C(C)(C)C)cc1` (stereo not given), for which the compound was classed as inactive.
On the same count and under the same terms, the value for `COC(=O)c1ccccc1C(=O)OC` was “inactive”.
Same read-out and setting: the value for `O=C(O)COc1nc(Cl)c(Cl)cc1Cl` was “inactive”.
For `CCCCOC(=O)c1ccccc1C(=O)OCCCC`, the compound was called inactive.
As for `O=C(Nc1ccccc1)Nc1ccnc(Cl)c1`, the result was inactive.
Turning to `Cc1ccc(-c2c(Cl)nc(C#N)n2S(=O)(=O)N(C)C)cc1`, the compound was classed as inactive.
With `CN(C)C(=S)SSC(=S)N(C)C`, the result was inactive.
The same measure, in the same setting: the value for `COC(=O)N(OC)c1ccccc1COc1ccn(-c2ccc(Cl)cc2)n1` was “inactive”; that for `CCCN(CCC)c1c([N+](=O)[O-])cc(S(N)(=O)=O)cc1[N+](=O)[O-]` was “inactive”.
For the compound `CCOP(=S)(OCC)SCn1c(=O)oc2cc(Cl)ccc21`, the outcome was inactive.
As to `N#Cc1cc(Br)c(O)c(Br)c1`, the outcome was inactive.
Consider `COc1cnc(OC)n2nc(NS(=O)(=O)c3c(OCC(F)F)cccc3C(F)(F)F)nc12`, for which the compound was called inactive.
Take `CC(Oc1ccc(Cl)cc1Cl)C(=O)O` (stereo not given): the compound was called inactive.
